Laboratory results as given in ChEMBL document CHEMBL1961873, “Compounds: GSK PKIS; Assays: Nanosyn kinase panel” (2012).

biological target: Mitogen-activated protein kinase kinase kinase kinase 4 (Homo sapiens) (UniProt O95819); settings: at 0.1 µM
Sequence (O95819 2-1239 limits assumed): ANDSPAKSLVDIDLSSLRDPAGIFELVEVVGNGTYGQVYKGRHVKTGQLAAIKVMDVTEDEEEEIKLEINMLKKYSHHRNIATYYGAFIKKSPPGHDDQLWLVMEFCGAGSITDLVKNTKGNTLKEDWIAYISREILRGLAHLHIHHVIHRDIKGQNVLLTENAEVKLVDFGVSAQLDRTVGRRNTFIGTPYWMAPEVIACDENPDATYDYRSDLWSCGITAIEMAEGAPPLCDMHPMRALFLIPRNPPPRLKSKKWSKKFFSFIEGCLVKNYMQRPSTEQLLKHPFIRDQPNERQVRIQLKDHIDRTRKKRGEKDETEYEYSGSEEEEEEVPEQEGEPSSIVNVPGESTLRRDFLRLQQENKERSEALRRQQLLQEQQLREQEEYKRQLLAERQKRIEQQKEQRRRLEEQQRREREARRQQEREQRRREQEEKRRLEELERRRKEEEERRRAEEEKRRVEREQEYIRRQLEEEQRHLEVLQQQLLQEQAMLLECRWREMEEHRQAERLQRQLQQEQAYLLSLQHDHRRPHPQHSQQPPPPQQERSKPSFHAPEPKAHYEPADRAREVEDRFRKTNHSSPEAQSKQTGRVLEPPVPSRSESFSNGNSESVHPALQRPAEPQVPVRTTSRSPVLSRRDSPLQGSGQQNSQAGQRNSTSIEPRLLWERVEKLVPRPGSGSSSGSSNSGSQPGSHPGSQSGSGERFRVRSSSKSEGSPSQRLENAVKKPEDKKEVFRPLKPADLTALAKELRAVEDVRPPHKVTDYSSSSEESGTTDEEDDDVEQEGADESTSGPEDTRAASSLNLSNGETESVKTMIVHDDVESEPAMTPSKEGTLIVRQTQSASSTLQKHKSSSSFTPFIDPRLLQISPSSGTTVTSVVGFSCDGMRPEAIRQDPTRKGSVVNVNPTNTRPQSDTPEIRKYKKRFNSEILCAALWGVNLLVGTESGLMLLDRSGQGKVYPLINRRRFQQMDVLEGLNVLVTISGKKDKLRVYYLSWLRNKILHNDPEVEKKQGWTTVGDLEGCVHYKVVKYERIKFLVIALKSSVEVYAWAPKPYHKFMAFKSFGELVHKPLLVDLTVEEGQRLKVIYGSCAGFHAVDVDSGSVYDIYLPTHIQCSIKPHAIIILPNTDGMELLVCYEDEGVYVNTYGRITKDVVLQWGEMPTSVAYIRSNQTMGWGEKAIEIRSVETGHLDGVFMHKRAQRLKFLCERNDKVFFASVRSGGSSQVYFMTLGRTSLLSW

| SMILES | inhibition [%] |
| --- | --- |
| O=C1Nc2ccc(I)cc2C1=Cc1cc(Br)c(O)c(Br)c1 | 31.7 |
| CCS(=O)(=O)c1ccc(OC)c(Nc2ncc(-c3cccc(-c4ccccc4F)c3)o2)c1 | 2.34 |
| COc1ccc(-c2ccc3c(NC(=O)C4CC4)n[nH]c3n2)cc1 | 5.28 |
| CCc1ccc(Oc2nccc(-c3c(-c4ccc(F)cc4)ncn3C3CCNCC3)n2)cc1 | 2.58 |
| NCc1ccc(-n2c(-c3nonc3N)nc3cnccc32)cc1 | 10.1 |
| CN1CCN(CCCNc2nc3ccc(Oc4ccc(NC(=O)Nc5cc(C(F)(F)F)ccc5F)cc4)cc3[nH]2)CC1 | 2.15 |
| NS(=O)(=O)c1ccc(Nc2cc(-c3ccc(O)c(F)c3)n[nH]2)cc1 | 18.7 |
| NS(=O)(=O)c1ccc(N/N=C2\C(=O)Nc3ccc(-c4cnco4)cc32)cc1 | 65.1 |
| CCc1cccc(CC)c1/C=C/c1cncc(C(=O)NC)c1 | 1.73 |
| FC(F)(F)c1cccc(Nc2nccc(-c3cnn4nc(-c5ccccc5)ccc34)n2)c1 | 2.1 |
| COc1ccc2cc(-c3c(-c4ccncc4)nc(-c4ccc([S+](C)[O-])cc4C)n3C)ccc2c1 (stereo unspecified) | 1.21 |
| CCS(=O)(=O)c1ccc(OC)c(Nc2ncc(-c3ccccc3Cl)o2)c1 | 4.85 |
| C[C@@H](Oc1cc(-n2cnc3ccc(OCC4CCN(C)CC4)cc32)sc1C(N)=O)c1ccccc1Cl | 4.27 |
| C[C@@H](Oc1cc(-n2cnc3ccc(OC4CCN(C)CC4)cc32)sc1C(N)=O)c1ccccc1Cl | 3.22 |
| CCN(CC)Cc1ccc(Nc2nccc(-c3cnn4ncccc34)n2)cc1 | 5.41 |
| Fc1ccc(-c2ncn(CCCN3CCOCC3)c2-c2ccncc2)cc1 | 2.27 |
